Where “and” joins values, the source holds several entries; their conditions need not be identical. Identical values can stand only once. Inconclusive results are not listed. Where a structure was tested more than once in an assay, its records may differ in their call. Calls of active or inactive are those of the source. Unless noted, calls follow the shape of the dose curve; as a rule, active = well fitted curve in the direction sought with a large enough effect in the repeat runs; inconclusive = weak or mixed curves; inactive = no such curve, though single readings can be large; an effect the other way counts as inactive or inconclusive.
What was measured:
[1] = qHTS assay to identify small molecule antagonists of the glucocorticoid receptor (GR) signaling pathway - cell viability counter screen (AID 720693); also: nearly all actives have a fitted effect of over 55% in size
[2] = qHTS assay for identifying genotoxic compounds that show differential cytotoxicity against isogenic chicken DT40 cell lines with known DNA damage response pathways - wild type cell line (AID 743012); also: nearly all actives have a fitted effect of over 60% in size; also: potency is read from the fitted curve at half-maximal effect
How it was run: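 Quantitative HTS on parental DT40 cells: 40 h compound treatment at 37 C/5% CO2, with viability then determined by CellTiter-Glo luminescence. Values serve as the DNA repair-proficient reference for differential cytotoxicity.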

[3] = qHTS assay for identifying genotoxic compounds that show differential cytotoxicity against isogenic chicken DT40 cell lines with known DNA damage response pathways - Rev3 mutant cell line (AID 743014); also: nearly all actives have a fitted effect of over 55% in size; also: potency is read from the fitted curve at half-maximal effect
[4] = qHTS assay for identifying genotoxic compounds that show differential cytotoxicity against isogenic chicken DT40 cell lines with known DNA damage response pathways - Rad54/Ku70 mutant cell line (AID 743015); also: nearly all actives have a fitted effect of over 60% in size; also: potency is read from the fitted curve at half-maximal effect
[5] = qHTS assay to identify small molecule antagonists of the androgen receptor (AR) signaling pathway using the MDA cell line - cell viability counter screen (AID 743041; also: nearly all actives have a fitted effect of over 45% in size)
How it was run: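 Same-well cytotoxicity was assessed by CellTiter-Fluor in MDA-kb2 AR-luc cells after 16 h of compound treatment under R1881 agonism.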

[6] = qHTS assay to identify small molecule antagonists of the thyroid receptor (TR) signaling pathway - cell viability counter screen (AID 743064); also: nearly all actives have a fitted effect of over 50% in size; also: potency is read from the fitted curve at half-maximal effect
How it was run: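 GH3.TRE-Luc rat pituitary cells carrying a TRE-luciferase reporter were treated with compound plus 1 nM T3 (final) for 23.5 h at 37 °C. Viability was then read in the same wells by CellTiter-Fluor fluorescence after a further 30 min.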

[7] = qHTS assay to identify small molecule antagonists of the thyroid receptor (TR) signaling pathway (AID 743065); also: nearly all actives have a fitted effect of over 55% in size; also: potency is read from the fitted curve at half-maximal effect
How it was run: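 GH3.TRE-Luc rat pituitary cells (two TREs driving luciferase) were dosed with compound, then stimulated with 1 nM T3 (final) for 23.5 h at 37 C. ONE-Glo luminescence was the read-out, with CellTiter-Fluor fluorescence as the cytotoxicity counter-screen.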

[8] = test system: thyroid hormone receptor (rat, GH3 cells); assay: qHTS assay to identify small molecule agonists of the thyroid receptor (TR) signaling pathway (AID 743066; calls by dose curve)
[9] = molecular target: Estrogen receptor (Homo sapiens) (UniProt P03372); assay: qHTS assay to identify small molecule antagonists of the estrogen receptor alpha (ER-alpha) signaling pathway (AID 743069; active = well fitted curve in the direction sought with a large enough effect in the signal ratio in the repeat runs, not every such curve was filed as active; the % refers to the signal ratio)
How it was run: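 Reporter cells (ER-alpha-bla, HEK293 background) are conditioned overnight in stripped-serum medium (2% charcoal-stripped FBS). Compound and 17beta-estradiol exposure runs 18 hr at 37C, 5% CO2.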

[10] = qHTS assay to identify small molecule antagonists of the estrogen receptor alpha (ER-alpha) signaling pathway - cell viability counter screen (AID 743074; calls by dose curve;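 also: HEK293 cells carrying ER-alpha-UAS-bla reporter stimulated with 17beta-estradiol; nearly all actives have a fitted effect of over 45% in size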)
[11] = molecular target: Estrogen receptor (Homo sapiens) (UniProt P03372); assay: qHTS assay to identify small molecule agonists of the estrogen receptor alpha (ER-alpha) signaling pathway (AID 743075; calls by dose curve)
[12] = molecular target: Estrogen receptor (Homo sapiens) (UniProt P03372); assay: qHTS assay to identify small molecule agonists of the estrogen receptor alpha (ER-alpha) signaling pathway using the BG1 cell line (AID 743079); also: nearly all actives have a fitted effect of over 20% in size; also: potency is read from the fitted curve at half-maximal effect
[13] = qHTS assay to identify small molecule antagonists of the estrogen receptor alpha (ER-alpha) signaling pathway using the BG1 cell line (AID 743080; calls by dose curve; also: series mostly up to about 70 µM; nearly all actives have a fitted effect of over 25% in size)
How it was run: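 Antagonist mode: compounds in DMSO were pinned onto BG1-Luc-4E2 cells alongside 17beta-estradiol agonist, incubated 21.5 h, and ERE-driven luciferase measured with ONE-Glo. Cytotoxicity was multiplexed using CellTiter-Fluor fluorescence.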

[14] = qHTS assay to identify small molecule antagonists of the estrogen receptor alpha (ER-alpha) signaling pathway using the BG1 cell line - cell viability counter screen (AID 743081);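 also: compound given together with 17beta-estradiol as the ER stimulus; series mostly up to about 70 µM; nearly all actives have a fitted effect of over 45% in size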
Aromatase (Homo sapiens) = Aromatase (Homo sapiens) (UniProt P11511); assay: qHTS assay to identify aromatase inhibitors (AID 743083); also: nearly all actives have a fitted effect of over 55% in size; also: potency is read from the fitted curve at half-maximal effect
[15] = molecular target: Androgen receptor (Homo sapiens) (UniProt P10275); assay: qHTS assay to identify small molecule antagonists of the androgen receptor (AR) signaling pathway (AID 743035; active = well fitted inhibition curve with a large enough effect in the signal ratio in the repeat runs, not every such curve was filed as active; the % refers to the signal ratio)
How it was run: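 Cell line: GeneBLAzer AR-UAS-bla GripTite (HEK293). Stimulus: R1881 added after compound. Exposure: 16 h, 37C, 5% CO2. Readout: LiveBLAzer B/G FRET fluorescence after 2 h at room temperature.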

[16] = molecular target: Androgen receptor (Homo sapiens) (UniProt P10275); assay: qHTS assay to identify small molecule agonists of the androgen receptor (AR) signaling pathway (AID 743036; active = well fitted activation curve with a large enough effect in the signal ratio in the repeat runs, with a control signal flat, not every such curve was filed as active; the % refers to the signal ratio)
How it was run: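 HEK293 cells stably carrying a UAS-driven beta-lactamase reporter (GeneBLAzer AR-UAS-bla-GripTite) were plated at 2,000 cells/well, rested 4 h at 37C, then exposed to compounds in DMSO for 16 h. LiveBLAzer B/G FRET substrate was added for 2 h at room temperature; fluorescence read.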

[17] = molecular target: Androgen receptor (Homo sapiens) (UniProt P10275); assay: qHTS assay to identify small molecule agonists of the androgen receptor (AR) signaling pathway using the MDA cell line (AID 743040; also: nearly all actives have a fitted effect of over 20% in size)
How it was run: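 Human breast carcinoma MDA-kb2 reporter cells (MMTV-luc, AR/GR elements) were treated for 16 h at 37C in 0% CO2 following a 5 h settling period. Signal was quantified by ONE-Glo luminescence.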

[18] = molecular target: Androgen receptor (Homo sapiens) (UniProt P10275); assay: qHTS assay to identify small molecule antagonists of the androgen receptor (AR) signaling pathway using the MDA cell line (AID 743042; also: nearly all actives have a fitted effect of over 55% in size)
How it was run: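 MDA-kb2 breast carcinoma cells carrying MMTV-luciferase (AR/GR responsive) were co-treated with compounds and the agonist R1881 for 16 h at 37C. Inhibition read as ONE-Glo luminescence; CellTiter-Fluor fluorescence measured in parallel for cytotoxicity.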

[19] = qHTS assay to identify small molecule antagonists of the androgen receptor (AR) signaling pathway - cell viability counter screen (AID 743033; also: nearly all actives have a fitted effect of over 45% in size)

Measured: Potency

Estrogen receptor (Homo sapiens), sequence (P03372 whole entry, looked up): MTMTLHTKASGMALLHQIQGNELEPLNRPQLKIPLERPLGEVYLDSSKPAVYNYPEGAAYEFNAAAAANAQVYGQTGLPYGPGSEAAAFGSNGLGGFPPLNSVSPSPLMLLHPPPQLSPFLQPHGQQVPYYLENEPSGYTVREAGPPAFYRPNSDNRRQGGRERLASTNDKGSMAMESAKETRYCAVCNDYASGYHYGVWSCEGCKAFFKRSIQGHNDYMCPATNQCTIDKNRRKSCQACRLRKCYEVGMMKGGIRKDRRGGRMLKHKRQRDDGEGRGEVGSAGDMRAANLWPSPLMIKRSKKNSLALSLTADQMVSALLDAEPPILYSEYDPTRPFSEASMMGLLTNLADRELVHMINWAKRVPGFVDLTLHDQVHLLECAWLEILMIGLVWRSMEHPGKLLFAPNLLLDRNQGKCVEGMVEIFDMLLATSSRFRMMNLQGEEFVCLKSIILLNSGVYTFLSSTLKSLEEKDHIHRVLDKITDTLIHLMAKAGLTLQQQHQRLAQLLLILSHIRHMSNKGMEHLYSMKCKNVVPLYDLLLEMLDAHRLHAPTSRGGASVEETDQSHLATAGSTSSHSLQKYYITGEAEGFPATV
Aromatase (Homo sapiens), sequence (P11511 whole entry, looked up): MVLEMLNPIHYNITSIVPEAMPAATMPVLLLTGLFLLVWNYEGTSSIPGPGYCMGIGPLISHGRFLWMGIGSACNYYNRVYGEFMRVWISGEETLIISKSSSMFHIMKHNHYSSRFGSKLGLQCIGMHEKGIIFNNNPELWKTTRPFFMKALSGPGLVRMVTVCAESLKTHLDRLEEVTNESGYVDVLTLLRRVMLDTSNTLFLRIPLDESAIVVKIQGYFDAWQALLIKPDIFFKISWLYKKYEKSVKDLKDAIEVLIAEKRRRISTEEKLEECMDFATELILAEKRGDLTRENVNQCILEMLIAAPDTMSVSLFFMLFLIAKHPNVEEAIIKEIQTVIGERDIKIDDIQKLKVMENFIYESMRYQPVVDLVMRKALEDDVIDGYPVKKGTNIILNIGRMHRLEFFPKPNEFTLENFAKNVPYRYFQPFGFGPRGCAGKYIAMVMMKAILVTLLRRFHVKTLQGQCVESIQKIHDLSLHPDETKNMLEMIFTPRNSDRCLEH
Androgen receptor (Homo sapiens), sequence (P10275 whole entry, looked up): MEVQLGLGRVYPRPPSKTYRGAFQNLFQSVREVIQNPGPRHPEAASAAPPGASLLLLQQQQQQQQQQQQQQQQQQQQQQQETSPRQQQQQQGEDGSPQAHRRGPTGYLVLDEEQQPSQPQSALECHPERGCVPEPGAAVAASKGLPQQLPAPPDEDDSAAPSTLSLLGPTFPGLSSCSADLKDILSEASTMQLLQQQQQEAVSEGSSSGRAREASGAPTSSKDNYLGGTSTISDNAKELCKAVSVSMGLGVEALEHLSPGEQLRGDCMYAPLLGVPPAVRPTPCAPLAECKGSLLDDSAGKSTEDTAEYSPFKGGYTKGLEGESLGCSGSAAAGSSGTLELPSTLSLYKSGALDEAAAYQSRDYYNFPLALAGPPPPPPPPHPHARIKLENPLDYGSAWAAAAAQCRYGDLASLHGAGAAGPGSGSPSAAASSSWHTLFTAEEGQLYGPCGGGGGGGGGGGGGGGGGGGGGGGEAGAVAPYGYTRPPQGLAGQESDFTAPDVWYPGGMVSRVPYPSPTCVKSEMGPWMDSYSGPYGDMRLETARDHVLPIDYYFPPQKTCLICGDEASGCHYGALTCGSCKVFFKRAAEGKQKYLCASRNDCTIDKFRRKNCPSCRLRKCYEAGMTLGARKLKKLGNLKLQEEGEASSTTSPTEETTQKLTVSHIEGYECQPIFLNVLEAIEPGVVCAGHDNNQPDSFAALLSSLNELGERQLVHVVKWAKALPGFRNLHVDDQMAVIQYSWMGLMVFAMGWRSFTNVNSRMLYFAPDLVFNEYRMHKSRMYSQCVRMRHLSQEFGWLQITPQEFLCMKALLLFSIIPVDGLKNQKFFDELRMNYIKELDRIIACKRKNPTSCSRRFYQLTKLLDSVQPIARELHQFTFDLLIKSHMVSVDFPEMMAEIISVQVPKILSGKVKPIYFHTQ

Cc1cc2c(cc1S(N)(=O)=O)S(=O)(=O)CCC2
not listed: [15] | [16] | [17] | [18] | [19]
inactive: all other assays above

OC(CCN1CCCCC1)(c1ccccc1)C1CC2C=CC1C2 (stereo not given)
active: [2] 7.5 µM and 9.44 µM | [3] 15 µM and 13.3 µM | [4] 23.7 µM and 21.1 µM | [7] 26.6 µM and 23.7 µM
inactive: [1] | [8] | [9] | [10] | [11] | [12] | [13] | Aromatase (Homo sapiens)

CCC=O
inactive: [1] | [2] | [3] | [4] | [5] | [8] | [9] | [10] | [13] | [14] | Aromatase (Homo sapiens)

CCCCC/C=C\CCC=O
not listed: [7] | [16] | [17] | [18] | [19]
inactive: all other assays above

COC(=O)CCSCCC(=O)OC
inactive: [1] | [2] | [3] | [4] | [5] | [6] | [7] | [8] | [10] | [14]

CCN(CC)CCNC(=O)c1cc(S(C)(=O)=O)ccc1OC
not listed: [15] | [16] | [17] | [18] | [19]
inactive: all other assays above

NS(=O)(=O)c1cc2c(cc1Cl)NC(C1CC3C=CC1C3)NS2(=O)=O (stereo not given)
not listed: [19]
inactive: all other assays above

c1ccc(CC2=NCCN2)cc1
not listed: [7] | [15] | [16] | [17] | [18] | [19]
inactive: all other assays above

Nc1ccccc1S(=O)(=O)O
inactive: [1] | [2] | [3] | [4] | [5] | [7] | [8] | [10] | [14] | Aromatase (Homo sapiens)

CCN(CC)CCOCCOC(=O)C1(c2ccccc2)CCCC1
active: [2] 5.96 µM | [3] 2.11 µM | [4] 5.96 µM
inactive: [1] | [5] | [11] | [12] | [14] | Aromatase (Homo sapiens)

CCn1nc(C(=O)O)c(=O)c2cc3c(cc21)OCO3
not listed: [6] | [7] | [8] | [19]
inactive: all other assays above

O=S(O)CO
active: [12] 26.6 µM
not listed: [7] | [16] | [19]
inactive: all other assays above

Cn1cc(S(C)=O)c(=O)c2ccc(F)cc21 (stereo not given)
not listed: [10] | [14] | [15] | [16] | [17] | [18] | [19]
inactive: all other assays above

Nc1c[n+](N2CCOCC2)no1
not listed: [7] | [10] | [15] | [16] | [17] | [18] | [19]
inactive: all other assays above

CC(C)(C)c1ccc(O)c(O)c1
active: [2] 17.8 µM and 6.11 µM | [3] 12.6 µM and 7.27 µM | [4] 12.6 µM and 10.5 µM | [6] 70.9 µM and 56.1 µM | [7] 56.3 µM and 24.3 µM
inactive: [1] | [5] | [8] | [10] | [14]
inactive and 12.6 µM (active): Aromatase (Homo sapiens)

CO[C@]12C[C@@H](COC(=O)c3cncc(Br)c3)CN(C)[C@@H]1Cc1cn(C)c3cccc2c13
active: [2] 5.96 µM | [3] 10.6 µM | [4] 11.9 µM | [6] 21.1 µM
not listed: [7] | [9] | [11] | [12] | [13] | [19]
inactive: all other assays above

CCCCCCCCS(=O)(=O)Cl
inactive: [1] | [2] | [3] | [4] | [5] | [6] | [7] | [8] | [10] | [14] | Aromatase (Homo sapiens)

O=C(CCCN1CCC(O)(c2cccc(C(F)(F)F)c2)CC1)c1ccc(F)cc1
active: [2] 10.6 µM | [3] 11.9 µM | [4] 11.9 µM
inactive: [1] | [19] | [10] | Aromatase (Homo sapiens)

Cc1ccc(Cl)cc1Cl
not listed: [7] | [15] | [16] | [17] | [18] | [19]
inactive: all other assays above

C[N+](C)(C)CC(O)CC(=O)[O-] (stereo not given)
inactive: [1] | [2] | [3] | [4] | [5] | [6] | [7] | [8] | [10] | [14] | Aromatase (Homo sapiens)

CCSC(=O)N(CC(C)C)CC(C)C
not listed: [19]
inactive: all other assays above

N=C(N)c1ccccc1
inactive: [1] | [2] | [4] | [19] | [5] | [6] | [7] | [8] | [10] | [14] | Aromatase (Homo sapiens)

O=C(O)CCCl
not listed: [4] | [5] | [15] | [16] | [17] | [18] | [19]
inactive: all other assays above

From PubChem BioAssay (Tox21)
